From PubChem
TRPV1 ag = HTS Assay for Compounds that Act as Agonists of the Vanilloid Receptor 1; 320,000 tested, 0.19% active; TRPV1-expressing cells, Fluo-8 calcium influx, agonist mode; Transient receptor potential cation channel subfamily V member 1 (Homo sapiens), Q8NER1; activation, % at 8.33 µM; AID 540275, 2011; in the data active means activation above about 80%; inconclusive means between about 30% and that limit; further: 0% is about no effect
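TRPV1-expressing cells were cultured overnight at 35.5C and loaded with Fluo-8 calcium dye for 40 to 90 min at room temperature. After a 10 s baseline, compound was added and calcium influx was read kinetically for 3 min (ex 480/em 520 nm).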
D1 PAM = Potentiators of Human D1 Dopamine Receptor: qHTS; D(1A) dopamine receptor (Homo sapiens), P21728; HEK293 TREx D1 cells, calcium flux, dopamine EC20 potentiation; 360,000 tested, 0.036% active; potentiation, % at 10 µM; AID 504651, 2011; in the data active means potentiation above about 30%; further: 0% is about no effect
Target sequence (P21728 whole entry, looked up): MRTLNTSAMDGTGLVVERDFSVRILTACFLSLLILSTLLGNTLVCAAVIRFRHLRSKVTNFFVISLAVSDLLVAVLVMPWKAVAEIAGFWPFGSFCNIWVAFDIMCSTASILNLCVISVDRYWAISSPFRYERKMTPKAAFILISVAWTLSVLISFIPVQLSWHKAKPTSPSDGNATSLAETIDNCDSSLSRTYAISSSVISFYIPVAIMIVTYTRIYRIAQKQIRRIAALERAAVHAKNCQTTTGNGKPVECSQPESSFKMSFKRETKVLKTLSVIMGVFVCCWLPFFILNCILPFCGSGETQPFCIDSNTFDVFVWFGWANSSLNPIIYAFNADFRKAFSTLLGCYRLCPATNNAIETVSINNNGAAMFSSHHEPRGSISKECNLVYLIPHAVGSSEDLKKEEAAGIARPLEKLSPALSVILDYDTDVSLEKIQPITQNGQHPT
D1 antag = Antagonist of Human D 1 Dopamine Receptor: qHTS | D(1A) dopamine receptor (Homo sapiens), P21728 | HEK293 TREx D1 cells, calcium flux, dopamine EC80; stronger effect = lower value | activity change, negative = inhibition, % at 10 µM | 360,000 tested, 3.2% active | AID 504652, 2011; in the data active means activity change below about -30%; further: on the % scale 0 is the no-effect control and ±100 the full control effect
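Tetracycline-induced HEK293 T-REx cells with force-coupled D1 receptor were loaded with a no-wash calcium dye. Compound was added after a 10 s baseline and read kinetically for 180 s; EC80 dopamine was then added and calcium flux followed another 180 s.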
TRPV1 PAM = HTS Assay for Compounds that Act as Potentiators of the Vanilloid Receptor 1; Transient receptor potential cation channel subfamily V member 1 (Homo sapiens), Q8NER1; TRPV1-expressing cells, Fluo-8 calcium influx, capsaicin EC20 potentiation; potentiation, % at 8.33 µM; 320,000 tested, 0.02% active; AID 540277, 2011; in the data active means potentiation above about 80%; inconclusive means between about 30% and that limit; further: 0% is about no effect
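TRPV1-expressing cells were cultured overnight at 35.5C and loaded with Fluo-8 calcium dye for 40 to 90 min at room temperature. After a 10 s baseline, compound was added and calcium influx was read kinetically for 3 min (ex 480/em 520 nm).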
D1 ag = Allosteric Agonists of the Human D1 Dopamine Receptor: qHTS; D(1A) dopamine receptor (Homo sapiens), P21728; HEK293 T-REx D1 cells, calcium flux, agonist mode; activation, % at 2 µM; 360,000 tested, 1% active; AID 504660, 2011; in the data active means activation above about 30%; further: 0% is about no effect
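Inducible HEK293 T-REx D1 cells, force-coupled to calcium signalling, were plated at 4000 cells/well with tetracycline and held overnight at 30 C. After no-wash calcium dye loading, compound-evoked calcium rise over 180 s flagged agonists.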
The depositor's hits bear a star; ? = inconclusive; . = no result shown. A selection: hits, their analogues and other compounds. The true share with any hit is near 4.2%.

SMILES | TRPV1 ag | D1 PAM | D1 antag | TRPV1 PAM | D1 ag
CCOc1ccc(CCNC(=O)c2ccc(CS(=O)(=O)c3ccccc3C)o2)cc1OCC | . | -2 | 3 | . | 1
COc1ccc(C2=C/C(=C/c3cccnc3)C(=O)O2)cc1OC | ? | -12 | -21 | 18 | 60*
CN1CCN(/N=C/c2ccc(OCc3ccccc3)cc2)CC1 | 3 | -19 | -69* | 6 | 32*
CC[N+]1=C(C)C(C)(C)c2cc(C)ccc21 | 1 | -7 | -34* | 10 | 17
COc1ccc(C2CC(c3cccs3)=NN2c2ccc(C=O)cc2)cc1 (stereo unspecified) | 16 | 17 | -62* | 17 | 244*
Cc1[nH]c2ccccc2c1C(=O)C(=O)N1CCN(c2cccc(Cl)c2)CC1 | 3 | 1 | -38* | 21 | 4
COc1ccc(-c2nc3cc(C(C)C)ccc3o2)cc1NC(=O)COc1ccc(C)cc1C | . | 1 | 12 | . | 1
C=CCn1c(SCCCCCC)nc(O)cc1=O | 4 | -3 | 5 | 2 | 6
Cc1cc2c(s1)c1cnn(Cc3ccc(-c4ccccc4)cc3)c(=O)c1n2C | . | -4 | 1 | . | 3
COCCN(C(=O)CSc1nnc(Nc2ccc(C)cc2)s1)c1c(N)n(CC(C)C)c(=O)[nH]c1=O | -2 | 36* | -6 | 14 | 2
O=c1[nH]c(CN2CCN(C/C=C/c3ccccc3)CC2)nc2ccccc12 | -12 | -6 | -5 | 7 | 5
FC(F)(F)c1cccc(N2CCN(Cc3nnc(-c4ccc5c(c4)OCO5)o3)CC2)c1 | . | -3 | -18 | . | 10
Cc1nc(-c2cccnc2)sc1C(=O)Nc1cccc(C(F)(F)F)c1 | 17 | -3 | 4 | -14 | 2
O=C(NCc1cccc(Br)c1)C1CCCCN1S(=O)(=O)c1ccc(F)cc1 (stereo unspecified) | . | -3 | -19 | . | 3
Cc1ccc(OCc2nc(-c3ccc(C(=O)N4CCN(c5cc(Cl)ccc5C)CC4)cc3)oc2C)cc1 | . | -5 | -34* | . | 5
O=C1C2C(C(=O)N1/N=C/c1cc(Br)cc([N+](=O)[O-])c1O)C1C=CC2C12CC2 (stereo unspecified) | 1 | 1 | -31* | -3 | 5
CCNC(C(=O)c1c[nH]c2c(CC)cccc12)c1ccccc1 (stereo unspecified) | -4 | -6 | -11 | -4 | 63*
Cc1cc(C(=O)Nc2cccc(F)c2)c2c(C)nn(-c3cccc(Cl)c3C)c2n1 | . | -8 | -39* | . | 8
Cc1noc(/C=C/N(C)C)c1S(=O)(=O)N1CCCC(C(=O)NCc2ccc(Cl)cc2)C1 (stereo unspecified) | -2 | -6 | -2 | -2 | 8
Cc1ccc(NC(=O)CC2=NC(=O)C(CC(=O)Nc3ccccc3F)S2)cc1 (stereo unspecified) | 3 | -5 | -50* | 0 | 1
Cc1cc(NC(=O)CCSc2ccccc2)ccc1Br | 26 | -9 | -30* | 5 | 5
CCc1ccccc1N1C(=O)N(Cc2cc(=O)n3ccccc3n2)c2ccccc2S1(=O)=O | . | 3 | 7 | . | 1
Cc1noc(/C=C/N(C)C)c1S(=O)(=O)N1CCN(c2ccccc2)CC1 | . | -5 | -37* | . | 1
Cc1cc(N/C(=N\S(=O)(=O)c2ccc(F)cc2F)c2ccccc2)no1 | 0 | 0 | . | 2 | 0
CC(C)Cc1nc(SCC(=O)NCC2CCCO2)c2c(=O)n(C)c(=O)n(C)c2n1 (stereo unspecified) | 1 | -14 | -92* | -14 | 3
SMILES | TRPV1 ag | D1 PAM | D1 antag | TRPV1 PAM | D1 ag
COc1ccc2c(c1)c(=O)c(C(=O)c1ccc(F)cc1)cn2CC(=O)Nc1ccc2c(c1)OCO2 | . | 2 | 10 | . | 5
Oc1ccccc1C1CCCCC1c1ccccc1 (stereo unspecified) | ? | -4 | -39* | -23 | 5
CCN(CC)c1ccc(NC(=O)c2cnn3c(C(F)F)cc(-c4ccccc4)nc23)cc1 | . | -3 | 5 | . | 0
CCCCNc1nc2c(S(=O)(=O)c3ccc(Cl)cc3)nnn2c2ccsc12 | . | -8 | -51* | . | 0
Cc1cccc(NC2=NCC(=O)N2CCc2ccccc2)c1 | 19 | -7 | -36* | -11 | 3
Cc1ccc(C2=NN(C(=O)CN3C(=O)c4ccccc4S3(=O)=O)C(c3ccco3)C2)cc1 (stereo unspecified) | 2 | -6 | -76* | 3 | 1
COc1ccc(NC(=O)CCS(=O)(=O)c2cccc3nonc23)c(OC)c1 | -3 | 1 | -45* | 1 | 0
CCOC(=O)N1CCN(C(=O)CCn2c(=S)[nH]c3ccsc3c2=O)CC1 | -1 | -4 | -49* | -2 | -1
Cc1ccc(N(C)C(=O)C2CCCN(c3ncnc4c3nc3n4CCCCC3)C2)cc1C (stereo unspecified) | . | 6 | -20 | . | 2
CC(=O)Nc1cccc(C(=O)OCC(=O)NC2CCCCCCC2)c1 | 0 | -5 | -39* | 0 | 6
Cc1ccc(CNC(=O)CS(=O)(=O)c2cccc3nsnc23)cc1 | . | 1 | 17 | . | 0
CCNCc1cc(OCC)c(OCC(=O)NCCc2ccccc2)cc1Cl | 1 | -8 | -40* | -4 | 33*
Cn1c(CSCc2ccc(Cl)c(Cl)c2)nnc1SCC(=O)Nc1nccs1 | 1 | -2 | -26 | 5 | 7
COc1cc(Nc2nc3c(S(=O)(=O)c4cccc(Cl)c4)nnn3c3ccsc23)cc(OC)c1 | . | -2 | -1 | . | 0
O=C(Nc1ccccc1C(=O)OCc1cc(=O)n2ccsc2n1)c1cccc(F)c1 | . | 0 | -14 | . | 4
COc1cc(OC)cc(C(=O)Oc2c(Sc3ccccc3)c(C)nn2C(C)(C)C)c1 | . | 4 | -3 | . | 1
CCn1c(C(=O)N2CCCC(C(=O)N3CCN(c4cc(C)ccc4C)CC3)C2)cc2sccc21 (stereo unspecified) | . | -1 | -20 | . | 0
Cc1ccc(C)c(NS(=O)(=O)c2ccc(OCC(=O)NCC3CCCO3)cc2)c1 (stereo unspecified) | 0 | -1 | -6 | 12 | 1
Cn1nnnc1SCCCNCc1cccc(OCc2ccccc2F)c1 | . | -1 | -4 | . | 45*
O=C(NCc1ccccc1Cl)c1cc2cccc3c2n1CCS3 | . | -2 | 0 | . | 6
COc1ccc(-n2c(SC(C)C(=O)N3CCOCC3)nc3ccccc3c2=O)cc1 (stereo unspecified) | ? | 2 | 16 | -10 | 1
Cc1ccc(C(=O)Nc2ccc(S(=O)(=O)N3CCOCC3)cc2)cc1C | 82* | 3 | -2 | -12 | -4
O=C(c1nc2ccccn2c1CN1CCC(Cc2ccccc2)CC1)N1CCCC1 | 21 | 10 | 1 | -5 | 0
Oc1[nH]c2ccccc2c1N=NC(=S)NCCc1ccccc1 | ? | -12 | -30* | -20 | 4
CCN(c1ccccc1)c1nnc(NC(=O)Nc2ccc(Br)cc2)s1 | . | 0 | 3 | . | -1
